GPR7 antagonist – human neuropeptides B/W receptor 1 antagonism; 1.1% of 290,000 active; P48145; AID 1861; inhibition, % at 4.4 µM; GPR7-expressing cells, fluorescence antagonist assay; in the data active means inhibition above about 16%, passing the limit was not always enough;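 further: cells stimulated with the agonist NPW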
Kir21 inh – Kir2.1 (mouse) channel inhibition; 0.85% of 310,000 active; B-score at 10 µM; HEK293-Kir2.1, FluxOR thallium flux fluorescence; stronger effect = lower value; P35561; AID 1672;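 active means fluorescence ratio B-score at or below minus 3 SD of library scores, with starting-brightness B-score within 2 SD, cut at about -4.2 in these data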;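 further: channel flux triggered by added potassium and thallium sulfate stimulus; B-score of peak minus minimum fluorescence over baseline after thallium stimulus; more negative B-score means stronger Kir2.1 block with less thallium influx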
CHT block – human CHT choline transport inhibition | Q9GZV3 | CHT-expressing cells, membrane potential dye, choline response; stronger effect = lower value | B-score at 10 µM | 0.86% of 310,000 active | AID 488975;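 active means B-score over 3 SD under the library average, and starting fluorescence ratio not unusually high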;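 further: choline stimulus applied at its EC90 after an EC20 pre-addition; B-score computed on integrated fluorescence ratio after choline addition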
Target sequence (Q9GZV3 whole entry, looked up): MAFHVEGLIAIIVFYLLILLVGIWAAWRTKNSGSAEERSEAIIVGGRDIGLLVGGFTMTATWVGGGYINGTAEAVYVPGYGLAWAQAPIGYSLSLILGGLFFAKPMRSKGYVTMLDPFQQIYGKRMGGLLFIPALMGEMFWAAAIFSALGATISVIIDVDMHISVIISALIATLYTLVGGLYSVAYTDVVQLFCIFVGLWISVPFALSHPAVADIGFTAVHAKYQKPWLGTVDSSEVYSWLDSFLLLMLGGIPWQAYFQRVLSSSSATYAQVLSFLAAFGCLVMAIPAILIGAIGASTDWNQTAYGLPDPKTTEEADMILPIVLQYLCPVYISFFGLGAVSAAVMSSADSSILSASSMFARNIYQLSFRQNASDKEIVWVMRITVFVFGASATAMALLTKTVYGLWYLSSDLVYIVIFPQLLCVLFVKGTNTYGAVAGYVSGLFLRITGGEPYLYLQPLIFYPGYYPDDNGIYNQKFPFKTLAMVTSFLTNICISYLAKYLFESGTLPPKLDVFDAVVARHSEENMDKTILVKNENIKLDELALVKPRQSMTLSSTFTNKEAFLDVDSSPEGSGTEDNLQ
TMEM16A act – activates or potentiates the mouse TMEM16A chloride channel; 0.3% of 340,000 active; B-score at 10 µM; Q8BHY3; HEK293 TMEM16A/YFP-H148Q/I152L, iodide quench fluorescence; stronger effect = lower value; AID 623877;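 active means fluorescence-ratio B-score plate-corrected deviation score at least 3 library SD below zero, with starting fluorescence score within 5 deviations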;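 further: channel opened by trigger with iodide after compound preincubation; score built on the fluorescence ratio of max minus min over baseline; more negative score means more quench and so TMEM16A activation or potentiation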
CHT allo act – human CHT allosteric activation; CHT-expressing cells, membrane potential dye, choline EC20; stronger effect = higher value; LV-AA mutant CHT in HEK293 cells; 0.49% of 310,000 active; AID 488977; B-score at 10 µM;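 active means initial fluorescence not abnormally high and integrated response B-score, plate-corrected, over 3 SD above library mean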
TMEM16A inh – mouse TMEM16A channel inhibition, primary screen; Q8BHY3; 1.2% of 310,000 active; HEK293 TMEM16A/YFP iodide influx fluorescence, ionomycin; AID 588511; normalized B-score (activity score, 25-100; higher = stronger inhibition) at 10 µM;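 active means ratio plate-corrected score three or more library SD toward inhibition, starting fluorescence score within five deviations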;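 further: score derived from kinetic fluorescence span divided by baseline fluorescence per well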
GPR7 antag conf – human GPR7 antagonism, confirmation assay | shares compounds with GPR7 antagonist | GPR7-expressing cells, calcium fluorescence antagonist mode | inhibition, % at 4.4 µM | 52% of 2,400 active; in the data active means inhibition above about 24%;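 further: stimulated with the GPR7 agonist NPW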
MCHR1 antag – antagonizes human MCHR1, a GPR7 antagonist counter-screen | shares compounds with GPR7 antagonist | MCHR1-expressing cells, fluorescence antagonist assay | inhibition, % at 4.4 µM | 62% of 2,400 active; in the data active means inhibition above about 22%
Hits are given with their value; . = inactive; / = no result shown. The list is not random: actives were taken first. Their share in the collection is about 3.7%.

SMILES	GPR7 antagonist	Kir21 inh	CHT block	TMEM16A act	CHT allo act	TMEM16A inh	GPR7 antag conf	MCHR1 antag
Cc1cc(C)n(-c2ccc(C(=O)Nc3ccc(S(=O)(=O)NCc4ccco4)cc3)cc2)n1	45	.	.	.	.	.	67	70
CCCCCCCCN1[C@@H](CC(=O)OCC)c2cc(C(F)(F)F)ccc2S1(=O)=O	/	.	.	.	.	.	/	/
COc1ccc2c(c1)C(C)=CC(C)(C)N2S(=O)(=O)c1ccc(NC(C)=O)cc1	24	.	.	.	.	.	32	44
c1ccc(OCCSc2nnnn2-c2ccccc2)cc1	31.1	.	.	.	.	.	.	34.5
COc1ccc(N2CCN(C3CCCN(C(=O)C4=C(C)OCCO4)C3)CC2)cc1 (stereo not given)	.	.	.	.	.	.	/	/
COc1ccccc1CNS(=O)(=O)c1ccc(Cl)s1	23	.	.	.	.	.	.	.
C=CCOc1ccc(CN(C)CC(O)COc2cccc3ccccc23)cc1 (stereo not given)	32.9	-4.64	.	.	.	.	47.4	38.6
O=C(OC1C2CCC1C1CN(CCc3ccccc3)CC12)c1ccccc1 (stereo not given)	42	.	.	.	.	.	42	24
CCOC(=O)c1c(NC(=O)COC)sc(C)c1C	.	.	.	.	.	.	/	/
CCOc1cc(CNC2CCCC2)cc(Cl)c1OCc1ccccc1	26.1	-8.76	.	.	.	.	39.8	30.0
CCOC(=O)C1CCN(CC(=O)c2ccc(O)c(C)c2O)CC1	.	.	.	.	.	.	/	/
COc1ccc(-c2[nH]ncc2[C@@H]2C[C@H]3CN(Cc4ccccc4C)C(=O)[C@]34CCCN24)cc1	.	.	.	.	.	.	/	/
O=C(NC(NC(=S)Nc1c(Cl)cccc1Cl)C(Cl)(Cl)Cl)OCc1ccccc1 (stereo not given)	26.8	.	.	.	.	.	26.1	44.2
CCCOc1ccc(C(=O)N(CC(C)C)c2c(N)n(Cc3ccccc3)c(=O)[nH]c2=O)cc1	/	.	.	.	.	.	/	/
COc1ccc(OC)c(NC(=O)CSc2nc3ccccc3c(=O)n2CC2CCCO2)c1 (stereo not given)	.	.	.	.	.	.	/	/
O=C(Nc1ccc(OC(F)F)cc1)c1cc(S(=O)(=O)N2CCCCC2)ccc1N1CCOCC1	/	/	/	.	/	/	/	/
O=C(c1ccc(S(=O)(=O)Nc2ccccc2)cc1)N1CCCC(C(F)(F)F)C1 (stereo not given)	48	.	.	.	.	.	61	36
CC(NCC(=O)NC(=O)NCCC1=CCCCC1)c1ccc(S(N)(=O)=O)cc1 (stereo not given)	/	/	/	.	/	/	/	/
O=[N+]([O-])c1ccc(O)c(-c2cc(C(F)(F)F)nc(-c3ccccc3)n2)c1	44	.	.	.	.	100	72	60
COc1ccc2[nH]c3c(c2c1)CCN1C(=O)N([C@@H](C)C(=O)NC2CCCCC2C)C(=O)[C@]31C (stereo not given in full)	23	.	.	.	.	.	.	58
O=[N+]([O-])c1nn(-c2ccc3c(c2)OCCO3)n(O)c1=Nc1ccc(Cl)cc1	27.6	.	.	.	.	.	34.2	.
O=C(Cn1c(=O)oc2ccccc21)N1CCCC1	.	.	.	.	.	.	/	/
CCC(=O)c1cn(CC(=O)Nc2ccccc2Cl)c2ccccc12	26.0	.	.	.	.	.	.	.
Cc1ccc(C(=O)CN(CCC(=O)O)C(=O)c2ccncc2)cc1	/	/	.	.	.	.	/	/
COc1ccc(-c2nnn(CC(=O)N3CCN(c4ccc(F)cc4)CC3)n2)cc1	.	.	.	.	.	.	/	/
N#Cc1cc(Br)ccc1N=C1CCCN1c1ccccc1	.	.	.	.	.	.	/	/
